# Screens deposited in PubChem BioAssay by several laboratories.
# Hits are enriched below; roughly 0.8% of the tested compounds scored in any of these assays.
# MT1-MMP txn act: activates MT1-MMP transcription; 0.16% of 86,000 active; activation factor at 10 µM; AID 750; HT1080 MT1-MMP promoter luciferase reporter, luminescence, overnight; active compounds read high;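 active means activation factor of at least 2 for MT1-MMP transcription at 10 µM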
# TNAP act mid DEA: human TNAP activation, intermediate phosphate acceptor; purified TNAP, CDP-star luminescence, 100 mM DEA, 30 min; active compounds read high; scale: 0 levamisole-inhibited, 1 vehicle-only enzyme; activation factor at 20 µM; AID 813; 64,000 tested, under 10 active; P05186;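 active means activation factor of at least 2 at 20 µM, relative to controls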
# Target sequence (P05186 whole entry, looked up): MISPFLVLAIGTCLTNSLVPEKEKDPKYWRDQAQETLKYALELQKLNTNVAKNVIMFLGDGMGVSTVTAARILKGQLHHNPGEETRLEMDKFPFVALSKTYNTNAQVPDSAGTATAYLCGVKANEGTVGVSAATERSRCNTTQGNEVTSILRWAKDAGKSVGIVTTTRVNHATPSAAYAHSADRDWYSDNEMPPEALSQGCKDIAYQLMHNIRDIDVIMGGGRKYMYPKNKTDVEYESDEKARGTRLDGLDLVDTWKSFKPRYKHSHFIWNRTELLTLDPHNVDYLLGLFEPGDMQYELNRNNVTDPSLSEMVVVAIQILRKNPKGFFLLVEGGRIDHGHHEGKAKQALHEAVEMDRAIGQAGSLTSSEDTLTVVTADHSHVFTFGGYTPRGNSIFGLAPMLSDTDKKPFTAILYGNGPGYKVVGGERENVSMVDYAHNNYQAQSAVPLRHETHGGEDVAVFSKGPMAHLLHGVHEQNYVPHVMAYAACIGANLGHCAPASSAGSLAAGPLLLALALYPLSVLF
# Smad3 inh: Smad3 (human) transcription factor binding inhibition; P84022; inhibition, % at 25 µM; 0.29% of 88,000 active; AID 630; TR-FRET Smad3/Dy647-FoxH1 peptide binding, europium anti-His;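 active means compounds that reduce the energy-transfer binding signal between the protein and its labelled peptide by more than half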;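 further: 0% = Smad3 plus labelled peptide maximal FRET and 100% = peptide-only background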
# Ec RNAP inh: inhibitors of Escherichia coli RNA polymerase; P0A8V2; inhibition, %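 (tested at 10 µM)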; 0.2% of 62,000 active; E. coli RNA polymerase, fluorescence transcription assay; in the data active means inhibition above about 20%;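 further: 0% = enzyme without compound and 100% = no enzyme blank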
# HePTP inh: human HePTP phosphatase inhibition | P35236 | recombinant HePTP phosphatase activity, OD absorbance | inhibition, % at 20 µM | 0.64% of 110,000 active; in the data active means inhibition above about 50%;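 further: plate controls were vehicle for no effect and reference inhibitor for full effect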
# Starred values were filed as active, the others as inactive; nt = no result shown; [ ] = remark or other dose.
SMILES,MT1-MMP txn act,TNAP act mid DEA,Smad3 inh,Ec RNAP inh,HePTP inh
O=C1NC(=S)N/C1=C/c1ccc(-c2cc(C(=O)O)ccc2Cl)o1,nt,nt,nt,nt,104*
Cc1nc2cc(-c3cccc(Cl)c3)[nH]n2c(=O)c1Cl,nt,nt,nt,nt,-7
COc1ccc(OC(=O)c2ccc(Br)c(S(=O)(=O)N3CCCCC3)c2)cc1,nt,nt,nt,nt,-14
CCOC(=O)C1NN=C(C(=O)c2ccccc2)C1c1ccc(OC)cc1 (centres undefined),nt,nt,nt,nt,104*
O=C(OCC(=O)c1c[nH]c2ccccc12)C1=COCCO1,2.1*,0.9,10,14,10
Cc1ccc(C23CC4CC(CC(C(=O)Nc5ccccn5)(C4)C2)C3)cc1,nt,nt,nt,nt,-17
O=c1c2ccccc2c2ccccc2c(=O)n1-c1cc2c3ccccc3ccc2c2ccccc12,nt,nt,86*,nt,nt
Cc1cc2c(cc1C)CN(c1cccc(C(=O)N/N=C/c3ccc(N(C)C)cc3)c1)C2,nt,nt,nt,nt,-20
COc1ccc(C(=O)OCC(=O)c2ccc([N+](=O)[O-])cc2)cc1OC,nt,nt,nt,nt,-12
COc1ccc(CCN2C(=O)CSC2c2ccc([N+](=O)[O-])cc2)cc1OC (centres undefined),nt,nt,nt,nt,104*
CCCCNCCCCCOc1cccc(OC)c1,nt,nt,nt,nt,3
Nc1ccc(S(=O)(=O)O)c2cccc(O)c12,nt,nt,nt,nt,103*
COc1cccc(C(=O)NCc2cn3ccsc3n2)c1,1.1,1,-6,5,-2
Cc1ccc(C)n1-c1cc(C(=O)O)ccc1Cl,nt,nt,nt,nt,103*
Cc1ccc(NS(=O)(=O)c2cc(Cl)ccc2Cl)c([N+](=O)[O-])c1,nt,nt,nt,nt,-14
CCN(CC)C1=NC(C(F)(F)F)(C(F)(F)F)N=C(OC(C)C)O1,nt,nt,nt,nt,7
COc1ccc(OC)c(NC(=S)NC(NC(=O)c2ccccc2Cl)C(Cl)(Cl)Cl)c1 (centres undefined),nt,nt,nt,nt,104*
COc1ccc(C2Nc3ccccc3C(=O)N2Cc2ccco2)cc1COc1ccccn1 (centres undefined),nt,nt,nt,nt,-10
CCCn1c(SCC(=O)Nc2nc3c(s2)CCCC3)nc2c1c(=O)n(C)c(=O)n2C,1.3,0.9,-3,55*,-12
Cc1nc(Nc2nc(O)cc(=O)[nH]2)nc2c(C)cccc12,nt,nt,nt,nt,103*
Cc1ccc(OCC(=O)Oc2ccc(C(=O)c3ccccc3)cc2C)c(C)c1,nt,nt,nt,nt,104*
COCCOC(=O)C1=C(C)NC(=O)NC1c1ccc(Br)cc1 (centres undefined),nt,nt,nt,nt,-5
CC(C)c1cc(C(C)C)c(S(N)(=O)=O)c(C(C)C)c1,nt,nt,nt,nt,-6
O=C(Nc1ccccc1Cl)c1ccccc1C(F)(F)F,nt,nt,nt,nt,104*
Cc1nn(-c2ccccc2)c(C)c1Sc1ccc(Cl)cc1,nt,nt,nt,nt,104*
SMILES,MT1-MMP txn act,TNAP act mid DEA,Smad3 inh,Ec RNAP inh,HePTP inh
O=C(CSc1nc2ccccc2n1Cc1ccccc1)N/N=C/c1ccc([N+](=O)[O-])cc1,nt,nt,nt,nt,86*
O=c1c2c3c(sc2n2c(=S)[nH]nc2n1-c1ccccc1)CCCCC3,nt,nt,nt,nt,0
C=CCN1C(=O)/C(=C/c2cccc([N+](=O)[O-])c2)C(=O)NC1=S,nt,nt,nt,nt,10
C/C(=N\[N-]C(=[SH+])SCc1ccccc1)c1ccccn1.[Cl][Cu],nt,nt,81*,nt,nt
C=CCOc1ccc(/C=C2\C(=O)NC(=O)N(c3ccc(Br)cc3)C2=O)cc1OC,nt,nt,nt,nt,6
Cc1ccc(C)n1-c1ccc(Cl)cc1C(=O)O,nt,nt,nt,nt,102*
Cc1cc(C)c(N2C(=O)NC(=O)/C(=C/c3ccc([N+](=O)[O-])o3)C2=O)c(C)c1,nt,nt,nt,nt,76*
O=C(Cc1ccc(Br)cc1)OCC(=O)c1ccc2c(c1)OCCO2,1.2,nt,4,nt,nt
CCN(CC)C(=O)c1sc(NC(=O)c2cc(Cl)ccc2Cl)c(C#N)c1C,nt,nt,nt,nt,104*
O=C1N=c2ccccc2=C1c1sc(Nc2ccc(O)cc2)nc1O,nt,nt,nt,nt,104*
O=C(Nc1ccc2nn(-c3ccc(F)cc3)nc2c1)c1ccc(Br)o1,nt,nt,nt,nt,81*
Cc1cc(C)c(OCCCCCNCCO)c(C)c1,1.3,nt,-14,nt,nt
CCOc1ccc(-n2c3nc4ccccc4nc3c3c(=O)n(Cc4ccco4)cnc32)cc1,1,0.8,34,22*,6
O=C(COc1ccc(Cl)cc1)Nc1ccc2oc(-c3ccccc3F)nc2c1,nt,nt,nt,nt,57*
COc1ccc(NC(=O)COc2ccccc2)c(OC)c1,1.2,0.9,-3,10,6
CCOc1cc([N+](=O)[O-])cc(/C=C2\SC(=S)N(C)C2=O)c1O,nt,nt,nt,nt,66*
O=C1NC(=S)NC(=O)C1=Cc1cc(Br)c(Sc2ccc(Cl)cc2)o1,nt,nt,nt,nt,76*
Cc1ccc(S(=O)(=O)/N=C2\C=CC(=O)C(Br)=C2)cc1,nt,nt,nt,nt,12
COc1ccc(C2=NO[C@@H]3C(=O)N(c4c(C)cccc4C)C(=O)[C@H]23)cc1OC,1,1,-3,24*,8
CC1(C)OC(=O)C(=Cc2ccc(I)o2)C(=O)O1,nt,nt,nt,nt,102*
CC(C)N(Cc1nc(-c2ccc(Cl)cc2)no1)C(=O)CN(C)S(=O)(=O)c1ccc(Cl)cc1,1.1,0.8,12,21*,12
COc1cc(NS(=O)(=O)c2ccc(NC(=O)c3ccc4ccccc4c3)cc2)nc(OC)n1,nt,nt,nt,nt,6
COC(=O)c1ccc2c(c1)NC(=O)C1CCCN21 (centres undefined),1.1,0.9,56*[fluorescence artefact?],3,5
CC1=C(C#N)c2nc(N)c(C#N)c(C)c2/C1=C/c1ccc(-c2ccc([N+](=O)[O-])cc2C)o1,nt,nt,nt,nt,5
CCOC(=O)c1c(NC(=O)c2ccncc2)sc(C(C)=O)c1C,nt,nt,nt,nt,105*
SMILES,MT1-MMP txn act,TNAP act mid DEA,Smad3 inh,Ec RNAP inh,HePTP inh
O=c1c(Cl)c(Cl)cnn1Cc1ccccc1Cl,nt,nt,nt,nt,-2
Cc1ccc(C(=O)Nc2ccc(-c3nc4cc5ccccc5cc4[nH]3)cc2)cc1[N+](=O)[O-],nt,nt,nt,nt,56*
COc1ccc(/C=C2\C(=O)N(c3ccc(S(N)(=O)=O)cc3)N=C2C)cc1,nt,nt,nt,nt,8
Cc1nc(=S)c2cnn(-c3ccccc3)c2[nH]1,nt,nt,nt,nt,-1
O=C(O)c1ccc2c(c1C(=O)O)C(=O)OC2(c1ccc(O)cc1)c1ccc(O)cc1,nt,nt,78*,nt,nt
CCC1=NNc2cccc3c(OC)ccc1c23,1,nt,65*[fluorescence artefact?],nt,nt
CN(Cc1cc(=O)[nH]c2ccccc12)C(=O)c1ccccc1,2.2*,0.9,9,nt,3
O=C(NCc1ccco1)c1cc(-c2ccccc2)nc2ccccc12,1.1,nt,0,nt,-8
O=[N+]([O-])c1ccc2[nH]c(O)c(C=NCc3ccccc3)c2c1,nt,nt,nt,nt,7
O=C(N/N=C/c1ccc2c(c1)OCO2)c1ccccn1,nt,nt,nt,nt,5
Cc1c(C(=O)Nc2cnccn2)oc2ccccc12,1.2,1,12,1,3
Cc1cc([N+](=O)[O-])ccc1-c1ccc(/C=C2/C(=O)NC(=S)N(c3ccc(Cl)cc3)C2=O)o1,nt,nt,nt,nt,-2
O=C(CCCNS(=O)(=O)c1cccc2nsnc12)NC1CCCCC1,1,0.9,2,26*,2
O=C1NC(=S)S/C1=C/c1ccc(-c2ccc(C(=O)O)c(Cl)c2)o1,nt,nt,nt,nt,6
O=C(/C=C/c1ccco1)Nc1cc(Cl)ccc1C(=O)O,nt,nt,nt,nt,102*
Cc1ccc(-n2[nH]c(=O)c(/C=C3\C=Nc4ccccc43)c2O)cc1,nt,nt,nt,nt,94*
COc1ccc([N+](=O)[O-])cc1-c1ccc(/C=C(/C#N)C(=O)Nc2cccc(Br)c2)o1,nt,nt,nt,nt,-1
O=C(O)C1Nc2ccc3ccccc3c2C2C=CCC12 (centres undefined),nt,nt,nt,nt,102*
